Data published in PubChem BioAssay AID431 (Sanford-Burnham Center for Chemical Genomics, 2006).
The campaign covered roughly 63,000 compounds. About 1,100 (1.7%) were called active.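 Rule for the calls: active = compounds whose percent cytotoxicity in the single-dose primary screen, scaled between solvent and toxic-drug controls, exceeds 50; inactive = the rest.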 Many of the other results were omitted from the sample, so actives are more common in it than they were. Entries with a potency or affinity are not part of this list.

Assay: cytotoxicity in KRAS-transformed pancreatic duct cells, primary screen, cell-based, fluorescence, HTS (AID 431);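 note: 0% = DMSO solvent wells and 100% = doxorubicin-treated wells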
Settings: HPDE-C7K KRASV12 cells, Alamar Blue viability, 48 h; at 10 µM; hits give high values

SMILES	cytotoxicity
Cc1cc(NC(=O)c2c(F)c(F)c(F)c(F)c2F)no1	-11.5% (inactive)
C=CCn1c(N)c(-c2nc3ccccc3n2C)sc1=S	50.1% (active)
CCOC(=O)c1sc(NC(=O)CSc2nc3c(cc2C#N)CCCCCC3)c(C#N)c1C	81.6% (active)
Nc1c(S(=O)(=O)c2ccccc2)c2nc3ccccc3nc2n1/N=C/c1ccco1	45.3% (inactive)
Cc1ccc(CN2CC34C=CC(O3)C(C(=O)NCc3ccc5c(c3)OCO5)C4C2=O)cc1 (stereo not given)	-15.5% (inactive)
Cc1cc(NC(=O)CSc2nnc3c(C)cc4c(C)ccc(C)c4n23)no1	70.6% (active)
COc1ccc2c(c1)-c1nc(NC(=O)c3cccs3)sc1CC2	80.1% (active)
COc1ccccc1-c1nn2c(-c3ccccc3Cl)nnc2s1	-7.7% (inactive)
CCCC(=O)Nc1sc2c(c1C#N)CCCC2	1.4% (inactive)
N#CC1=C(N)Oc2n[nH]c(-c3cccs3)c2C1c1ccsc1 (stereo not given)	-8.3% (inactive)
N#CCSc1nnc2c(Cl)cc(Cl)cn12	7.2% (inactive)
COc1cc(O)c(NC(C)=O)c2nonc12	1.5% (inactive)
O=C(O)CSC1CC(=O)N(c2cccc(Cl)c2)C1=O (stereo not given)	-10.2% (inactive)
CC1CCN(c2nc(-c3ccc(F)cc3)cc(C(F)(F)F)n2)CC1	-19.1% (inactive)
COc1ccc(C2NC(=O)c3n[nH]c(C)c32)c(OC)c1 (stereo not given)	2.8% (inactive)
COc1ccc(NC(=O)CSc2nnc(-c3ccco3)n2C)cc1	0.5% (inactive)
COc1cc2nc(N3CCN(C(=O)c4ccco4)CC3)nc(N)c2cc1OC	90.2% (active)
Cc1nnc(SCC(=O)Nc2ncc(Cc3ccc(F)cc3)s2)n1N	-4.8% (inactive)
CC1=C(C(=O)Nc2ccccc2)C(c2ccco2)C(C#N)=C(SCc2ccccc2)N1 (stereo not given)	57.7% (active)
COc1ccc(C(=O)OC(C)CN2CCOCC2)cc1OC (stereo not given)	-10% (inactive)
CCN(CC)c1ccc(NC(=O)C2CCCN(S(=O)(=O)c3cccnc3)C2)c(C)c1 (stereo not given)	-9.5% (inactive)
CN1C(=O)CC(N2CCN(C(c3ccccc3)c3ccccc3)CC2)C1=O (stereo not given)	-16.6% (inactive)

SMILES	cytotoxicity
COCCN(C(=O)Cc1cccs1)c1nnc(-c2ccncc2)s1	-16.9% (inactive)
CC1CCCN(C(=O)Cn2nnc(-c3cccnc3)n2)C1 (stereo not given)	1% (inactive)
NC(=O)C1CCN(C(=O)CN(c2cccc(C(F)(F)F)c2)S(=O)(=O)c2ccccc2)CC1	-1.4% (inactive)
Brc1ccc(C2=Nn3c(nnc3-c3n[nH]c4c3CCC4)SC2)cc1	53.5% (active)
COc1ccc2nc(C)[nH]c(=O)c2c1	0.4% (inactive)
O=C(COc1ccccc1Br)NCc1ccco1	-11.3% (inactive)
CS(=O)(=O)c1ccc2nc(NC(=O)c3cccs3)sc2c1	3% (inactive)
O=C(NCc1ccco1)c1cc(-c2ccncc2)nc2ccccc12	-8.1% (inactive)
COCc1cc(=O)[nH]c(Nc2nc3ccccc3o2)n1	28.8% (inactive)
Cc1c(NC(=O)Nc2ccc(Cl)c(Cl)c2)c(=O)n(-c2ccccc2)n1C	70.7% (active)
O=S(=O)(NCCSc1nnc(-c2ccco2)n1-c1ccccc1)c1ccccc1	-7.3% (inactive)
C1CCN(c2nc(N3CCCCC3)nc(N3CCNCC3)n2)CC1	11.6% (inactive)
Cc1ccc(-n2c(Cc3cccn3C)nnc2SCC(=O)Nc2nnc(C)s2)cc1	-0.8% (inactive)
COCCCNc1nc2c(c(=O)[nH]c(=O)n2C)n1CCCc1ccccc1	-3.8% (inactive)
CCn1c(SCC(=O)Nc2nc(-c3ccccc3)cs2)nnc1-c1ccccc1O	55.5% (active)
COc1cc2[nH]c(=O)n(CCCCCC(=O)N3CCN(c4ccccc4)CC3)c(=O)c2cc1OC	15.8% (inactive)
CC(C)(C)NC(=O)NC(=O)COC(=O)COc1ccc2c(c1)CCC2	-4.8% (inactive)
CCOC(=O)c1c(N)sc(=S)c2c1CCC2	10.6% (inactive)
COc1cccc(C2/C(=C(/O)c3cnn(-c4ccccc4)c3C)C(=O)C(=O)N2CCN(C)C)c1OC (stereo not given)	11.3% (inactive)
CSCSC1=C(C#N)C(c2ccc(Cl)cc2)C(C(C)=O)=C(C)N1 (stereo not given)	-8.2% (inactive)
CCN1C(=O)c2cccc3c(S(=O)(=O)Nc4ccccc4OC)ccc1c23	15.9% (inactive)
O=S(=O)(c1ccccc1)c1nc(-c2ccco2)oc1NCc1cccnc1	14.5% (inactive)

SMILES	cytotoxicity
O=C(NCc1ccco1)c1cccnc1-c1nc2ccccc2s1	0% (inactive)
O=C(Nc1ccccc1)NC1(C(=O)NCCCN2CCOCC2)CCCCC1	0.6% (inactive)
N#Cc1ccc(NC(=O)c2cc3cc4c5c(c3oc2=N)CCCN5CCC4)cc1	12.7% (inactive)
CC(=O)Oc1ccc2cc(-c3nc4ccccc4n3C)c(=O)oc2c1	-1.4% (inactive)
Cc1cc(-c2ccccc2)c(C#N)c(SCC(N)=O)n1	0.4% (inactive)
COc1cc(C(=O)Nc2nc3ccccc3[nH]2)cc(OC)c1OC	-19.5% (inactive)
O=C(Nc1cccc(Cl)c1N1CCCC1)c1ccc(Br)o1	93% (active)
COc1cc(-c2nnc3n2N=C(c2ccccc2)CS3)cc(OC)c1OC	63.5% (active)
COC(=O)c1ccc(C(=O)OC)c(NC(=O)CSc2nc(-c3ccco3)cc(C(F)(F)F)n2)c1	-21.1% (inactive)
CCc1nnc(NC(=O)CSc2nc3c(cc2C#N)CCCC3)s1	8.4% (inactive)
Cc1cccc(N2CCN(C(=O)CCn3c(=S)[nH]c4cc5c(cc4c3=O)OCO5)CC2C)c1 (stereo not given)	62.5% (active)
O=C(O)Cn1cnc2scc(-c3cccs3)c2c1=O	6.1% (inactive)
COc1ccc(NC2C=CS(=O)(=O)C2)c(OC)c1 (stereo not given)	4.8% (inactive)
Cc1cc(C)cc(-n2nnc(C(=O)NCc3ccc(Cl)cc3)c2N)c1	5.6% (inactive)
Cc1cccc(C)c1N(CC(=O)Nc1cccc(N(C)S(C)(=O)=O)c1)S(C)(=O)=O	-7.3% (inactive)
CC(C)CC(=O)N1CCN(S(=O)(=O)c2ccc(F)cc2)CC1	0.4% (inactive)
CCn1c(=NC(=O)CSC(C)=O)sc2cc(F)ccc21	-9.8% (inactive)
O=c1[nH]c(NCCO)nc2c1C1(CCCCC1)Cc1ccccc1-2	17.6% (inactive)
O=C(Nc1ccc2oc(-c3ccccc3)nc2c1)c1cccnc1	34.5% (inactive)
CCOC(=O)C1CCN(c2c(NCCN3CCCCC3C)c(=O)c2=O)CC1 (stereo not given)	2.6% (inactive)
CCOC(=O)c1c(C)[nH]c(C(=O)OCC(=O)N2CCc3ccccc32)c1C	-21.3% (inactive)
